Measured values reported in PubChem BioAssay AID588692 (Broad Institute, 2011).
Values joined by “and” are separate entries in the source; they are usually repeats but may differ in a detail not shown here. Equal entries are not always repeated. Screen size: about 360,000 compounds; about 830 (0.23%) were called active.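 Rule for the calls: active = mean luciferase reporter signal, scaled so untreated is 0 and the glycosylation-blocking control 100, at or above a set limit in every replicate; inconclusive = mean reaches the limit but not every replicate does; inactive = mean below the limit.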 For the sample, actives were picked, then their nearest neighbours and some compounds at random.

Assay: D54 reporter luminescence gain compounds – D54 ERlucT cells, set 2, N-linked glycosylation inhibitor project, primary screen (AID 588692);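 note: luciferase carries N-glycosylation sites so blocking glycosylation raises the light; 0% = median of neutral control wells and 100% = median of 100 nM tunicamycin wells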
Conditions: D54 ERlucT glycosylation luciferase reporter, 24 h; at 12.5 µM; active compounds read high; percent of 100 nM tunicamycin response

Reporter increase, inactive:
O=C(CCNS(=O)(=O)c1ccccc1)NCCSc1ccc(Br)cc1 2.32%, Cc1cccc(NC(=O)C(C)N2C(=O)C3C4CC(C(Br)C4Br)C3C2=O)c1 (stereo not given) 2.15%, CCN(CC)CCNCC(=O)Nc1ccc(Oc2ccccc2)cc1 0.423%, CS(=O)(=O)N(CC(O)Cn1c2ccccc2c2ccccc21)c1cccc2ccccc12 (stereo not given) -2.21%, COCCN(CCOC)S(=O)(=O)c1ccc(C(=O)Nc2nc3c(s2)CCc2ccccc2-3)cc1 -0.048%, NC(=O)CC(NC(=O)Cc1cccc2ccccc12)c1ccc(NCc2cc(F)ccc2F)c([N+](=O)[O-])c1 (stereo not given) 16%, COc1cc(C(=S)N2CCOCC2)cc(OC)c1OC(=O)c1cc([N+](=O)[O-])c(C)c([N+](=O)[O-])c1 1.27%, COCCCNC(=O)c1ccc(-c2c(C)noc2C)c2ccoc12 19.8%, O=C(COc1ccc(Cl)cc1)Nc1ccc2oc(=O)ccc2c1 -2%, CN(C)S(=O)(=O)c1ccc(N2CCCC2)c(C(=O)NCc2ccccc2)c1 -1.02%, C=CCC[C@@H](Cc1ccc(F)cc1)C(=O)OC[C@H](Cc1c[nH]c2ccccc12)NC(=O)[C@@H](CC=C)CC(=O)N(CCO)Cc1ccccc1 -0.357%, O=C(Cc1ccc([N+](=O)[O-])cc1)NCCc1ccc2c(c1)OCO2 -0.789%, CN(C)c1ccc(S(=O)(=O)NCC(=O)NCC2CCCCC2)cc1[N+](=O)[O-] -0.935%, CC(=O)NC(Cc1ccc(F)c(F)c1)C(=O)NC1CCN(c2nnnn2-c2ccccc2)CC1 (stereo not given) 0.485%, COc1cccc(CNC(=O)Cn2c(=O)oc3cc(S(=O)(=O)N4CCCCC4)ccc32)c1 -0.785%, CC(CNS(=O)(=O)c1ccc(Br)cc1)CN(C)C (stereo not given) 0.673%, Cn1cnnc1SCc1nnc(-c2ccccc2Br)o1 2.03%, COc1ccc(C)cc1NC(=O)CSc1cccc[n+]1[O-] 1.45%, CC(Sc1nncs1)C(=O)NCc1ccc2c(c1)OCO2 (stereo not given) -1.14%, CN(CCOc1ccc(CC2SC(=O)NC2=O)cc1)c1ccccn1 (stereo not given) 4.03% and 1.28%, CSc1ccc(/C=N/N2CCN(Cc3ccccc3Cl)CC2)cc1 2.53%, Cc1ccccc1NC(=O)c1ccc(COc2ccc3c(C)cc(=O)oc3c2)cc1 -2.09%, O=C(N/N=C/C=C/c1ccccc1)C1CC1(c1ccccc1)c1ccccc1 (stereo not given) -0.496%, CC(C)NC(=O)Nc1cccc2c1O[C@H](CN(C)S(=O)(=O)c1cccs1)[C@@H](C)CN([C@H](C)CO)C2=O 0.641%, CCCNC(=O)C1(C)CCCN(C(=O)c2oc3ccccc3c2C)C1 (stereo not given) -0.622%, COC(=O)c1ccc(COC(=O)C2CCN(S(=O)(=O)c3c(Cl)cccc3Cl)CC2)o1 0.74%, O=C(Nc1ccc(Cl)cc1)C1Cc2c(-c3ccc4c(c3)OCO4)ccnc2O1 (stereo not given) 1.69%, O=C(CCN1C(=O)C2CCCCC2C1=O)Nc1ccc(OC(F)F)cc1 (stereo not given) 0.177%, CCn1c(SCC(=O)NC2CC2)nnc1-c1ccccc1OC 1.11%, CN(C)C(=O)c1coc2nc3ccccc3nc12 0.129%, Cc1ccc(S(=O)(=O)NC(=O)N2CCCN(Cc3ccc(F)cc3)CC2)cc1 -2.48%, COc1ccc(C(=O)NCC(c2ccco2)N2CCc3ccccc32)cc1OC (stereo not given) 2.39%, Cc1cccc(S(=O)(=O)N2CN(CC3CCCO3)c3nc4ccccc4nc32)c1 (stereo not given) 0.557%, OCc1ccc(-c2ccccc2)c(-c2ccccc2)c1 2.12%, COc1cccc(C(=O)N2CCC(n3nccc3NC(=O)C3CCOC3)CC2)c1 (stereo not given) 0.842%, CC(=O)c1ccc(S(=O)(=O)NCCC(=O)N2CCN(c3ccccn3)CC2)cc1 -0.855%, Cc1cccc(C(=O)NCc2nnc(SC(C)C(=O)Nc3nnc(C)s3)n2C)c1 (stereo not given) -0.286%, CC(C)(Oc1ccc(C2CC2(Cl)Cl)cc1)C(=O)O (stereo not given) 4.07%, Cc1ccc2nc(-c3ccncc3)cc(C(=O)Nc3ccc(OC(F)F)cc3)c2c1 -8.25%, COC(=O)c1cccc(N(C(=O)c2ccco2)C(C(=O)NC2CCCC2)c2ccco2)c1 (stereo not given) 1.26%, C=CCn1c(SCC(=O)NCCCO)nc2sc3c(c2c1=O)CCC3 0.299%, O=C(c1ccccc1)C(Cn1cncn1)C(Sc1ccccc1)c1ccccc1 (stereo not given) -3.83%, Cc1sc2c(c1C)c(=O)n(-c1ccccc1)c1nncn21 3.73%, Cc1cc(C)c2c(=O)n3c(nc2c1)C(CC(C)C)NC(=O)c1cc2ccccc2cc1-3 (stereo not given) -7.33%, O=C(O[C@H]1[C@H](Cc2ccccc2)NS(=O)(=O)[C@H]2C[C@@H]3C=C[C@]12O3)c1ccc([N+](=O)[O-])cc1 2.96%, COCOc1cccc(CN2CCC(C)(Oc3ccc(SC)cc3)C2)c1 (stereo not given) -0.871%, COc1cc(CCN=Cc2ccccc2O)c([N+](=O)[O-])cc1OC 2.9%, O=C(NCCN1CCOCC1)c1ccccc1N1C(=O)[C@@H]2Cc3c([nH]c4ccccc34)C(c3cccc(Cl)c3)N2C1=O (stereo not given in full) 4.03%, N#Cc1cc([N+](=O)[O-])ccc1NCC1CCCO1 (stereo not given) -0.076%, C1CC1Cc1noc(CN2CCN(CC3CC3)CC2)n1 -0.901%, C/C(=N\NC(=O)OC(C)(C)C)c1ccc[nH]1 -4.4%, C/C(=N\OCC(=O)Nc1ccc(Br)cc1)c1cccs1 2.32%, Cn1c(=O)n(C)c2cc(S(=O)(=O)Nc3ccc(F)cc3)ccc21 2.56%, CC1CCN(c2ccc(-c3ccc(NC(=O)c4ccco4)cc3)nn2)CC1 -3.17%, CCC1=C(OC(=O)N(CC)CC)N2C(=O)OC(=NCCc3c[nH]c4ccccc34)[C@]2(C)[C@H]2C1=CC[C@H]1C(=O)N(CC)C(=O)[C@H]12 -4.07%, CCCNC(=O)C1(C)CCN(C(=O)c2cc(F)ccc2C)C1 (stereo not given) -0.06%

Reporter increase, active:
O=C(COC(=O)Cn1cnc2ccccc21)Nc1cccc2c1C(=O)c1ccccc1C2=O 103%, Cc1cc(C)c2nc3nc(C)cc(C)c3c(N)c2c1 79%, O=[N+]([O-])c1ccc(C=Nc2ccc(Cl)cc2Cl)s1 36.7%, CCN(CC)CCOc1ccc2c(c1)C(=NNC(=O)c1ccccn1)c1cc(OCCN(CC)CC)ccc1-2 68.7%, Cc1cccc(N2C(=O)N3[C@H](c4ccc(F)cc4)[C@@H]4C(=O)N(C5CCCCC5)C(=O)[C@@H]4[C@]3(Cc3ccccc3)C2=O)c1 78.2%, O=C1c2cccc3c([N+](=O)[O-])ccc(c23)C(=O)N1CC1CCCO1 (stereo not given) 29.4%, Cc1ccc(Nc2nc(N)nc(CN3CCN(Cc4ccccc4)CC3)n2)cc1Cl 49%, COc1ccc2c(c1)[C@H]1[C@H](CO2)[C@H](c2ccccc2)[C@]2(C)C(=O)Nc3cc(F)c(F)cc3C(=O)N12 42%, CCCC(=O)Nc1nc2ccc(NC(=O)c3c(F)c(F)c(OC)c(F)c3F)cc2s1 45.8%
